Measurements reported in article PMC7862700, “An all-to-all approach to the identification of sequence-specific readers for epigenetic DNA modifications on cytosine”.

What was measured:
Assay in all cases: DAPPL (digital affinity profiling via proximity ligation, sequencing); 10 mM Tris-HCl pH 7.5, 50 mM NaCl, 1 mM DTT, 4% glycerol, room temperature, 30 min; GST-TFs on glutathione beads, 16-mer random dsDNA library, 0.1% formaldehyde crosslink after washing; high values mean tight binding
Conditions in all cases: protein: recombinant; tags: N-terminal GST; dsDNA, one strand shown
FLI1 = target: T1, FLI1 (Homo sapiens, UniProt Q01543 1-452)
T1 sequence: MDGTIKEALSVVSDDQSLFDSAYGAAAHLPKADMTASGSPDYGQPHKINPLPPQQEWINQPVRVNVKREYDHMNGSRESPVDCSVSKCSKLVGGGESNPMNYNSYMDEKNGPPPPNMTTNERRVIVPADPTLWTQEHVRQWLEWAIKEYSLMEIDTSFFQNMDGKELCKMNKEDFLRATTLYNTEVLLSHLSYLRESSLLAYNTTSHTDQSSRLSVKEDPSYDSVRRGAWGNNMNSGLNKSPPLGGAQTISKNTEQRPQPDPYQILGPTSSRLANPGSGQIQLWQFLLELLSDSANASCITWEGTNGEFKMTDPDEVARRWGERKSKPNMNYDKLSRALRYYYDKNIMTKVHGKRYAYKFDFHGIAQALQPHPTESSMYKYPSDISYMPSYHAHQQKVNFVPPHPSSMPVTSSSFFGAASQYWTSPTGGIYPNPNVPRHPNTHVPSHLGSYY
In short: (§1)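 After expression in yeast as GST fusions, human transcription factors were bound to glutathione beads, DNA-barcoded and mixed with a tag-only sample. The pools were incubated with 200 nmole of a 16-mer random double-stranded DNA library in Tris/NaCl/DTT/glycerol buffer (30 min, room temperature), washed and crosslinked with 0.1% formaldehyde. Proximity ligation with BsaI/T4 ligase ran for 1 h at 37 °C, before PCR amplification and sequencing on an Illumina NextSeq500. Binding signal is a hexamer's read frequency for a factor divided by its frequency for the tag-only sample.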

ELK1 = target: T2, ELK1 (Homo sapiens, UniProt P19419 1-428)
T2 sequence: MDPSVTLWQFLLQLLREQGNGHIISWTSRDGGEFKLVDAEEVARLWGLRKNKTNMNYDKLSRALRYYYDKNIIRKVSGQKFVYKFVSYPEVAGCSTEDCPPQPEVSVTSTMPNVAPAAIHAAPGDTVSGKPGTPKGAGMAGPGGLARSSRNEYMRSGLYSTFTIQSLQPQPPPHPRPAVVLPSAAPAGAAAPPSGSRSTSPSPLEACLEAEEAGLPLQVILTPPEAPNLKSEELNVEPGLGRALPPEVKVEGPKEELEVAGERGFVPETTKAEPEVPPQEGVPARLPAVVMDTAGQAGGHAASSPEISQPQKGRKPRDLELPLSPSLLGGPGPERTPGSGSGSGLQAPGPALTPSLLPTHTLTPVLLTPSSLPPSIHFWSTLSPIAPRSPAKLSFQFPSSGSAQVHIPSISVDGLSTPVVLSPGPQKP
In short: as §1

GABPA = target: T3, GABPA (Homo sapiens, UniProt Q06546 1-454)
T3 sequence: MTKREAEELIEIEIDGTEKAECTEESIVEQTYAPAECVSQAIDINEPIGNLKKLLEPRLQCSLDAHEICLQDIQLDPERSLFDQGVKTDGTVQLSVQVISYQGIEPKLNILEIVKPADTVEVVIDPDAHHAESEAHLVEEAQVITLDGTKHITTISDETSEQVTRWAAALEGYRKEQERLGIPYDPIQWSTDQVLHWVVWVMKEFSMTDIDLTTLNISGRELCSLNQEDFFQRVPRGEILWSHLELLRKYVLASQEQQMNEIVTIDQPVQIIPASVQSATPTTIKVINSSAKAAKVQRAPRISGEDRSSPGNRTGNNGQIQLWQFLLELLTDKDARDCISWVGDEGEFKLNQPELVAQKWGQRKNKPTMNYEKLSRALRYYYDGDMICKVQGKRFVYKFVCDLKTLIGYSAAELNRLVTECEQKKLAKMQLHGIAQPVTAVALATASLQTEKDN
In short: as §1

ERG = target: T4, ERG (Homo sapiens, UniProt P11308 1-479)
T4 sequence: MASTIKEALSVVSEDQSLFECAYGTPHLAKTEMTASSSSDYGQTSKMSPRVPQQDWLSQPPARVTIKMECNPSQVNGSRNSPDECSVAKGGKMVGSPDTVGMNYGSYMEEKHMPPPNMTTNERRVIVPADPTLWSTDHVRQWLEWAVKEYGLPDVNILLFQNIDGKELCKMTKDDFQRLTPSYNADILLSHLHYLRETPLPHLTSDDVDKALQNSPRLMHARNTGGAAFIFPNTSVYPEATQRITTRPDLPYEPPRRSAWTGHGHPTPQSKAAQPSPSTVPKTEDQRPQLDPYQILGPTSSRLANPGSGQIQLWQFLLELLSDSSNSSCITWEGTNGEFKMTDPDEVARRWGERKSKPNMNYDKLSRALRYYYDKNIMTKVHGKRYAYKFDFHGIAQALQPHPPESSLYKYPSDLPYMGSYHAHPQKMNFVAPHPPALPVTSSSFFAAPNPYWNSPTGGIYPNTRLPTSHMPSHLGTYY
In short: as §1

ELF1 = ELF1 (Homo sapiens, UniProt P32519 1-619)
Sequence of ELF1 (P32519 whole entry): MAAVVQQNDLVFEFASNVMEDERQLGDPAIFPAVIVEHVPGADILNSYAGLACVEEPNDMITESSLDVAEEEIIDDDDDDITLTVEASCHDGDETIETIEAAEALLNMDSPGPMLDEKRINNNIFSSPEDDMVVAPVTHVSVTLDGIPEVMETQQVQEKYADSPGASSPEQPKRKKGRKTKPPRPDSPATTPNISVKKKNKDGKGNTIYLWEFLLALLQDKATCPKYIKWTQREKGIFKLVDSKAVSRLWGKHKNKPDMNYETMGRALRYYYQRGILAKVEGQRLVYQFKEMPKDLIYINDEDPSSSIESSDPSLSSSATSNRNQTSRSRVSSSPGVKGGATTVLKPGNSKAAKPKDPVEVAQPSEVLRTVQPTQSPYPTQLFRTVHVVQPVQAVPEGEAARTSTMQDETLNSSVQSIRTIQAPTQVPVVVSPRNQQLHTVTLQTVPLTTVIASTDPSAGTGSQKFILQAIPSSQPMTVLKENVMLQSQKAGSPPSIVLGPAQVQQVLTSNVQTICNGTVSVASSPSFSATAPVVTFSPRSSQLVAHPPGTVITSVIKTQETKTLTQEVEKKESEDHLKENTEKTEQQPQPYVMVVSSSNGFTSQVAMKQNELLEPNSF
In short: as §1

EHF = target: T5, EHF (Homo sapiens, UniProt Q9NZC4 1-300)
T5 sequence: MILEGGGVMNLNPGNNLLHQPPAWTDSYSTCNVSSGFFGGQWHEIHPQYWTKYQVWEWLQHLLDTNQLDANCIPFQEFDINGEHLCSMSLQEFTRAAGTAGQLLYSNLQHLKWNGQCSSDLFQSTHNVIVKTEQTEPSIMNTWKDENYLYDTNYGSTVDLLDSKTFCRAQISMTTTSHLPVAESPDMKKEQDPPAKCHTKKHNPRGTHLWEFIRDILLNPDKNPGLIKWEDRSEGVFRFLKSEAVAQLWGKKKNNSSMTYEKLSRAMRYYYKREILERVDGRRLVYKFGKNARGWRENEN
In short: as §1

SPI1 = SPI1 (Homo sapiens, UniProt P17947 1-270)
In short: as §1

SPIB = SPIB (Homo sapiens, UniProt Q01892 1-262)
Sequence of SPIB (Q01892 whole entry): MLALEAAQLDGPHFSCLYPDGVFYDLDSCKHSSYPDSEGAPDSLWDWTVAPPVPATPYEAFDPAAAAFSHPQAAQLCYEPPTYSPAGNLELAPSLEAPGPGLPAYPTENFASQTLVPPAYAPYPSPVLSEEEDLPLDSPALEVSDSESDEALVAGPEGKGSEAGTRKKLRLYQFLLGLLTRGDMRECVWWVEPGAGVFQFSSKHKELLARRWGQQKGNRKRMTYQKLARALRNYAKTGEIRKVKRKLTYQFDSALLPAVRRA
In short: as §1

ELK3 = target: T6, ELK3 (Homo sapiens, UniProt P41970 1-407)
T6 sequence: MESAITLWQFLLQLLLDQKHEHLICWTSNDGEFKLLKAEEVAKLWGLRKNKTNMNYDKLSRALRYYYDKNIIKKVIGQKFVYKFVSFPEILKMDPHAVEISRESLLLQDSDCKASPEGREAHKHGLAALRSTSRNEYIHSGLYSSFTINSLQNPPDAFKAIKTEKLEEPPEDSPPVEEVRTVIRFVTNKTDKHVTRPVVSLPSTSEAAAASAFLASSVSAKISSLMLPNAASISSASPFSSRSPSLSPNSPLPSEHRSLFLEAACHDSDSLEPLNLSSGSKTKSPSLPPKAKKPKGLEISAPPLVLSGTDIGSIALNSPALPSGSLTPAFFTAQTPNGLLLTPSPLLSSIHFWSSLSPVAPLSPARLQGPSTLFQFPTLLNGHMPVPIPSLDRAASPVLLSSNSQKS
In short: as §1

Sequence	binding signal (FLI1)	binding signal (ELK1)	binding signal (GABPA)	binding signal (ERG)	binding signal (ELF1)	binding signal (EHF)	binding signal (SPI1)	binding signal (SPIB)	binding signal (ELK3)
TGCCCC	1.13 fold enrichment (6-mer frequency, TF over GST control)	1.2 fold enrichment (6-mer frequency, TF over GST control)	1.27 fold enrichment (6-mer frequency, TF over GST control)	1.28 fold enrichment (6-mer frequency, TF over GST control)	1.27 fold enrichment (6-mer frequency, TF over GST control)	1.32 fold enrichment (6-mer frequency, TF over GST control)	1.31 fold enrichment (6-mer frequency, TF over GST control)	1.13 fold enrichment (6-mer frequency, TF over GST control)	1.18 fold enrichment (6-mer frequency, TF over GST control)
ACAAAA	1.14 fold enrichment (6-mer frequency, TF over GST control)	1.11 fold enrichment (6-mer frequency, TF over GST control)	1.15 fold enrichment (6-mer frequency, TF over GST control)	1.18 fold enrichment (6-mer frequency, TF over GST control)	1.16 fold enrichment (6-mer frequency, TF over GST control)	1.21 fold enrichment (6-mer frequency, TF over GST control)	1.22 fold enrichment (6-mer frequency, TF over GST control)	1.14 fold enrichment (6-mer frequency, TF over GST control)	1.16 fold enrichment (6-mer frequency, TF over GST control)
ACTTGG	1.34 fold enrichment (6-mer frequency, TF over GST control)	1.19 fold enrichment (6-mer frequency, TF over GST control)	1.15 fold enrichment (6-mer frequency, TF over GST control)	1.16 fold enrichment (6-mer frequency, TF over GST control)	1.34 fold enrichment (6-mer frequency, TF over GST control)	1.1 fold enrichment (6-mer frequency, TF over GST control)	1.21 fold enrichment (6-mer frequency, TF over GST control)	1.25 fold enrichment (6-mer frequency, TF over GST control)	1.29 fold enrichment (6-mer frequency, TF over GST control)
TGGCAG	1.19 fold enrichment (6-mer frequency, TF over GST control)	1.09 fold enrichment (6-mer frequency, TF over GST control)	1.07 fold enrichment (6-mer frequency, TF over GST control)	1.01 fold enrichment (6-mer frequency, TF over GST control)	1.06 fold enrichment (6-mer frequency, TF over GST control)	1.11 fold enrichment (6-mer frequency, TF over GST control)	1.1 fold enrichment (6-mer frequency, TF over GST control)	1.12 fold enrichment (6-mer frequency, TF over GST control)	1.21 fold enrichment (6-mer frequency, TF over GST control)
GATACG	1.11 fold enrichment (6-mer frequency, TF over GST control)	1.12 fold enrichment (6-mer frequency, TF over GST control)	1.12 fold enrichment (6-mer frequency, TF over GST control)	1.11 fold enrichment (6-mer frequency, TF over GST control)	1.15 fold enrichment (6-mer frequency, TF over GST control)	1.24 fold enrichment (6-mer frequency, TF over GST control)	1.04 fold enrichment (6-mer frequency, TF over GST control)	1.17 fold enrichment (6-mer frequency, TF over GST control)	1.18 fold enrichment (6-mer frequency, TF over GST control)
CCCACA	1.13 fold enrichment (6-mer frequency, TF over GST control)	1.12 fold enrichment (6-mer frequency, TF over GST control)	1.26 fold enrichment (6-mer frequency, TF over GST control)	1.07 fold enrichment (6-mer frequency, TF over GST control)	1.17 fold enrichment (6-mer frequency, TF over GST control)	1.12 fold enrichment (6-mer frequency, TF over GST control)	1.08 fold enrichment (6-mer frequency, TF over GST control)	1.1 fold enrichment (6-mer frequency, TF over GST control)	1.08 fold enrichment (6-mer frequency, TF over GST control)
TTCTGT	1.26 fold enrichment (6-mer frequency, TF over GST control)	1.3 fold enrichment (6-mer frequency, TF over GST control)	1.3 fold enrichment (6-mer frequency, TF over GST control)	1.27 fold enrichment (6-mer frequency, TF over GST control)	1.27 fold enrichment (6-mer frequency, TF over GST control)	1.25 fold enrichment (6-mer frequency, TF over GST control)	1.37 fold enrichment (6-mer frequency, TF over GST control)	1.22 fold enrichment (6-mer frequency, TF over GST control)	1.33 fold enrichment (6-mer frequency, TF over GST control)
CCTGAA	1.35 fold enrichment (6-mer frequency, TF over GST control)	1.39 fold enrichment (6-mer frequency, TF over GST control)	1.39 fold enrichment (6-mer frequency, TF over GST control)	1.41 fold enrichment (6-mer frequency, TF over GST control)	1.35 fold enrichment (6-mer frequency, TF over GST control)	1.33 fold enrichment (6-mer frequency, TF over GST control)	1.35 fold enrichment (6-mer frequency, TF over GST control)	1.42 fold enrichment (6-mer frequency, TF over GST control)	1.32 fold enrichment (6-mer frequency, TF over GST control)
ACAACC	1.25 fold enrichment (6-mer frequency, TF over GST control)	1.28 fold enrichment (6-mer frequency, TF over GST control)	1.21 fold enrichment (6-mer frequency, TF over GST control)	1.22 fold enrichment (6-mer frequency, TF over GST control)	1.16 fold enrichment (6-mer frequency, TF over GST control)	1.29 fold enrichment (6-mer frequency, TF over GST control)	1.2 fold enrichment (6-mer frequency, TF over GST control)	1.28 fold enrichment (6-mer frequency, TF over GST control)	1.28 fold enrichment (6-mer frequency, TF over GST control)
TGGAAT	1.36 fold enrichment (6-mer frequency, TF over GST control)	1.21 fold enrichment (6-mer frequency, TF over GST control)	1.3 fold enrichment (6-mer frequency, TF over GST control)	1.25 fold enrichment (6-mer frequency, TF over GST control)	1.22 fold enrichment (6-mer frequency, TF over GST control)	1.19 fold enrichment (6-mer frequency, TF over GST control)	1.25 fold enrichment (6-mer frequency, TF over GST control)	1.21 fold enrichment (6-mer frequency, TF over GST control)	1.25 fold enrichment (6-mer frequency, TF over GST control)
AGCCCT	1.03 fold enrichment (6-mer frequency, TF over GST control)	1.14 fold enrichment (6-mer frequency, TF over GST control)	1.11 fold enrichment (6-mer frequency, TF over GST control)	1.09 fold enrichment (6-mer frequency, TF over GST control)	1.07 fold enrichment (6-mer frequency, TF over GST control)	1.18 fold enrichment (6-mer frequency, TF over GST control)	1.09 fold enrichment (6-mer frequency, TF over GST control)	1.14 fold enrichment (6-mer frequency, TF over GST control)	1.07 fold enrichment (6-mer frequency, TF over GST control)
CCACGA	1.18 fold enrichment (6-mer frequency, TF over GST control)	1.17 fold enrichment (6-mer frequency, TF over GST control)	1.19 fold enrichment (6-mer frequency, TF over GST control)	1.12 fold enrichment (6-mer frequency, TF over GST control)	1.1 fold enrichment (6-mer frequency, TF over GST control)	1.23 fold enrichment (6-mer frequency, TF over GST control)	1.12 fold enrichment (6-mer frequency, TF over GST control)	1.06 fold enrichment (6-mer frequency, TF over GST control)	1.16 fold enrichment (6-mer frequency, TF over GST control)
TTTACC	1.28 fold enrichment (6-mer frequency, TF over GST control)	1.2 fold enrichment (6-mer frequency, TF over GST control)	1.24 fold enrichment (6-mer frequency, TF over GST control)	1.18 fold enrichment (6-mer frequency, TF over GST control)	1.23 fold enrichment (6-mer frequency, TF over GST control)	1.31 fold enrichment (6-mer frequency, TF over GST control)	1.17 fold enrichment (6-mer frequency, TF over GST control)	1.21 fold enrichment (6-mer frequency, TF over GST control)	1.37 fold enrichment (6-mer frequency, TF over GST control)
